{"source": "PubChem BioAssay AID1347046", "about": "(National Center for Advancing Translational Sciences (NCATS), 2019)", "note": "The campaign covered roughly 1,400 compounds. About 940 (67%) were called active. Roughly 27% stayed inconclusive and do not appear here. So high a share suggests a set chosen from earlier hits. A selection follows. A number with no mark means an inactive call. Calls come from the whole dose curve. Potency is the fitted concentration of half-maximal effect."}
{"biological_target": "Atrial natriuretic peptide receptor 2 (Homo sapiens) (UniProt P20594)", "sequence (P20594 whole entry, looked up)": "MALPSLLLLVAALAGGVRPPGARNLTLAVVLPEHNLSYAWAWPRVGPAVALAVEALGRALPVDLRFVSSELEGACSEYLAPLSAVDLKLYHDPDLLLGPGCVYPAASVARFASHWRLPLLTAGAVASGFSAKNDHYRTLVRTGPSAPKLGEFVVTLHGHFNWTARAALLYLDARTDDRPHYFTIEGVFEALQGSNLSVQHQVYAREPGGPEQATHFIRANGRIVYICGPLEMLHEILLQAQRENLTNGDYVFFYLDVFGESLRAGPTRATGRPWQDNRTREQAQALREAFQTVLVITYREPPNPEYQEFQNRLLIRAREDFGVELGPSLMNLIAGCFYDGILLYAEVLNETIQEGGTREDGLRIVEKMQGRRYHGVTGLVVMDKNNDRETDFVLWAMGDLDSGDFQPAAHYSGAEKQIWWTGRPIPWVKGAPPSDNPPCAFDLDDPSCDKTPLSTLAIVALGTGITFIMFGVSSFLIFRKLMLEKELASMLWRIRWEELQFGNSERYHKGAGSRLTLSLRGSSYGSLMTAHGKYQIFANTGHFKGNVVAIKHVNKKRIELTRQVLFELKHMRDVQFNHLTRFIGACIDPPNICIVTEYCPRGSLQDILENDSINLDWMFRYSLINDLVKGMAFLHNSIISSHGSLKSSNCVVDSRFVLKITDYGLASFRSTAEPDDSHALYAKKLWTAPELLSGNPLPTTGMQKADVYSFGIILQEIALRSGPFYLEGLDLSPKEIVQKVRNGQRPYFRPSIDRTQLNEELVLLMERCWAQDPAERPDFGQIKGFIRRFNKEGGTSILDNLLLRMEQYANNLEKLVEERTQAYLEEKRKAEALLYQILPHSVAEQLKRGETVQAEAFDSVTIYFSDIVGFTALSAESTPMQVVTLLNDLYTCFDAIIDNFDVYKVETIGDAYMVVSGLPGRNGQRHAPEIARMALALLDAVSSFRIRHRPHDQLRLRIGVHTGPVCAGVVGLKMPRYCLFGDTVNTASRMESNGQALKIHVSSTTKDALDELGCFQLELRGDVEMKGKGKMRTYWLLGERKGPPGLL", "assay": "Natriuretic polypeptide receptor (hNpr2) antagonism - Subtype selectivity assay; note: nearly all actives have a fitted effect of over 70% in size", "conditions": "HEK293 hNpr2 GloSensor cGMP luminescence, CNP-stimulated; series mostly up to 57.6 µM; activity change, negative = inhibition: at the top concentration", "description": "F. Fan, B. F. Binkowski, B. L. Butler, P. F. Stecha, M. K. Lewis, K. V. Wood, Novel genetically encoded biosensors using firefly luciferase. ACS Chem Biol 3, 346-351 (2008).\nPROTOCOL TABLE (as described by Inglese J, Shamu CE and Guy RK. 2007) SEQUENCE No. (e.g., 1, 2, 3, etc.); PARAMETER (e.g., Cells, Incubation, Reagent, etc.); VALUE and DESCRIPTION. 1. Cells. Seed 1500 HEK293 cGMP-sensor cells expressing hNpr2 per well in 4uL into Greiner 1536-well white/solid bottom high base, TC plates. 2. Incubation. Incubate plated cells at 37C in 5% CO2, 95% RH overnight. 3. Reagent. Add 1uL per well GloSensor reagent from Promega (2% final concentration) or CO2 independent media vehicle control to respective columns of Greiner 1536-well plates. 4. Incubation. Incubate plated cells at ambient temperature for 2 h., protect from light. 5. Compounds. Library compounds and DMSO vehicle control added at 23nL per well, transferred by Pin Tool. 6. Incubation. Incubate plated cells for 30 min. at ambient temperature, protect from light. 7. Detector. GloSensor baseline pre-read luminescence measured using CCD-based camera (Viewlux). 8. Compound. Add 1uL of hNppC peptide to 1 nM final concentration to stimulate hNpr2 or CO2 independent media as vehicle control. 9. Incubation. Incubate treated cells at ambient temperature for 20 min., protect from light. 10. Detector. GloSensor post-hNppC luminescence measured using CCD-based camera (Viewlux). NOTES (numbers refer to Sequence numbers above) 1. HEK293 cells expressing hNpr2 and GIP/pGS-40F were grown to 85-95% confluence (48-72 h) in T175 culture flasks (CO2 independent media supplemented with 10% FBS, 1% Pen/Strep antibiotics, and 1 ug/mL puromycin). Trypsinize and harvest cells from T175 culture flasks and filter through 40 um cell strainer. Cells counted with Invitrogen Countess (30,000,000 - 50,000,000 cells/flask). Cells diluted to a final concentration of 375 cells/uL in CO2 independent media and a Millipore multidrop used to dispense 1500 cells per well (4uL/well) into 13 1536-well Greiner White/Solid bottom, high base tissue-culture treated (TC) plates and one Aurora 1536-well Black/Clear bottom, low base, TC plate (for visual inspection of cell health throughout the duration of the assay). 2. Cells incubated for 24 h. at 37C in 95% RH incubator with metal lid having gas-exchange holes. 3. Prepare GloSensor Reagent (Promega): Reconstitute GloSensor luciferase substrate by adding 8.2mL Hepes buffer to 250mg substrate, mix well, protect from light and stored at -80C. Prepare a fresh 12% GloSensor solution in CO2 independent supplemented plating media (see above). Mix well and store at ambient temperature, protected from light. 1uL 12% GloSensor Luciferase Reagent added (2% final concentration) to respective columns of 13 x 1536-well Greiner plate with BioRaptr, 1uL CO2 independent plating media added to respective columns as vehicle control with BioRaptr. 4. Cells incubated for 2 h. at ambient temperature, protected from light with metal lid having gas-exchange holes. 5. 23nL of library compounds or DMSO vehicle control transferred to 13 Greiner white/solid bottom high base, TC plates in 11 interplate 1:3 titrations (see Yasgar, A. et al. 2008) with Pintool. 6. Cells incubated for 30-50 min. at ambient temperature protected from light with metal lid having gas-exchange holes. 7. Read cellular baseline GloSensor luminescence in presence of test library compounds on the ViewLux [Exposure = 10 s.; Gain = High; Speed = Slow; and Binning = 2X.] 8. hNppC peptide agonist solution prepared at 1 mM (in H2O) stock concentration. From this a working dilution was prepared at 6 nM in CO2 Independent media. 1uL of 6 nM hNppC agonist (1 nM final concentration) or CO2 Independent media vehicle control dispensed into respective columns of 13 x Greiner 1536-well white/solid bottom, tissue culture plates with BioRaptr. 9. Cells incubated for 20 min. at ambient temperature, protected from light with metal lid having gas-exchange holes. 10. […]", "units": {"activity change, negative = inhibition": "%"}}
{"smiles": "CC(C)c1cc(C(=O)N2CCC(n3cc(-c4ccccn4)nn3)CC2)n(C)n1", "Potency": "19.3 µM (active)"}
{"smiles": "O=C(Cc1c[nH]c2ncc(-c3ccccc3F)cc12)N1CCOCC1", "Potency": "15.7 µM (active)"}
{"smiles": "COc1ccc(OCC2(C)COc3ccc(C(=O)Nc4cccnc4)cc3N2)cc1", "note": "(centres undefined)", "Potency": "35.3 µM (active)"}
{"smiles": "COc1ccc(CN2C(=O)CO[C@H]3CN(Cc4ccc5c(c4)OCO5)C[C@H]32)cc1", "Potency": "31.4 µM (active)"}
{"smiles": "Cc1noc(C)c1-c1cc(-c2ccccc2Oc2ccccc2)cn2cncc12", "Potency": "11.1 µM (active)"}
{"smiles": "O=C1c2cnc(-c3ccc(Cl)cc3)nc2OCCN1Cc1ccccc1", "Potency": "35.3 µM (active)"}
{"smiles": "COc1ccc(CC(=O)N2CCC(Cc3nc(-c4ccccc4)no3)CC2)cc1OC", "Potency": "15.3 µM (active)"}
{"smiles": "Cc1cccc(CN2CCc3nc(C(=O)Nc4ccc(Cl)cc4)oc3CC2)c1", "Potency": "12.5 µM (active)"}
{"smiles": "COc1cccc(-c2noc(CC3CCN(C(=O)c4ccc(F)cc4)CC3)n2)c1", "Potency": "6.11 µM (active)"}
{"smiles": "O=C(c1ccccn1)N1CC(Oc2ccc(-c3noc(C4CC4)n3)cc2)C1", "Potency": "19.3 µM (active)"}
{"smiles": "O=C(NCC1CC1)c1nc2c(o1)CCN(Cc1cccc(F)c1F)CC2", "Potency": "28 µM (active)"}
{"smiles": "COc1ccc(-c2noc(CC3CCN(C(=O)CC4CCCCC4)CC3)n2)cc1", "Potency": "12.2 µM (active)"}
{"smiles": "CN(C)CCNC(=O)C(C)(C)Oc1nn(Cc2cccc(Cl)c2)c2ccccc12", "Potency": "31.4 µM (active)"}
{"smiles": "O=C(NCc1nnc2cc(-c3nc(C4CC4)no3)ccn12)c1ccc(F)cc1Cl", "Potency": "13.7 µM (active)"}
{"smiles": "O=C(c1cc(F)ccc1Cl)N1CCN(c2cc(-c3ccc(F)cc3)[nH]n2)CC1", "Potency": "24.3 µM (active)"}
{"smiles": "O=C(c1ccc(Cl)cc1)N1CCCC(n2cc(-c3nc(-c4ccccc4)no3)nn2)C1", "note": "(centres undefined)", "Potency": "21.7 µM (active)"}
{"smiles": "COc1cccc(CNC(=O)Cn2c(N(C)Cc3ccccc3)nc(C)cc2=O)c1OC", "Potency": "27.3 µM (active)"}
{"smiles": "O=C(c1ccccc1)N1CCC(C(=O)N2CCC(Cc3nc(-c4ccc(F)cc4)no3)CC2)CC1", "Potency": "19.3 µM (active)"}
{"smiles": "OC1(Cc2cc(-c3ccccc3)no2)CCN(c2ncncn2)CC1", "Potency": "8.62 µM (active)"}
{"smiles": "CCc1ccc(C(=O)N2CCN(c3cc(-c4ccc(F)cc4)[nH]n3)CC2)cc1", "Potency": "21.7 µM (active)"}
{"smiles": "O=c1[nH]c(C2CCCN(Cc3ccccn3)C2)nn1-c1ccc(Cl)cc1", "note": "(centres undefined)", "Potency": "10.9 µM (active)"}
{"smiles": "COc1ccc(C(=O)N2CCC(n3cc(-c4nc(C(C)C)no4)nn3)CC2)cc1F", "activity change, negative = inhibition": -20.8}
{"smiles": "C1CCC(COCCc2noc(C3CNC3)n2)C1", "Potency": "21.7 µM (active)"}
{"smiles": "O=C(c1ccccc1)N1CCNc2cnc(Nc3cccc(C(F)(F)F)c3)nc2C1", "Potency": "28 µM (active)"}
{"smiles": "COc1cccc(NC(=O)Cn2c(N(C)Cc3ccccc3)nc(C)cc2=O)c1", "Potency": "12.2 µM (active)"}
{"smiles": "Cc1ccc(OCc2nc(C3CCN(C(=O)CCc4nc5ccc(Cl)cc5[nH]4)CC3)no2)cc1", "Potency": "24.3 µM (active)"}
{"smiles": "O=C(c1ccc(F)cc1F)N1CCN(c2cc(-c3ccc(Cl)cc3)[nH]n2)CC1", "Potency": "19.3 µM (active)"}
{"smiles": "COc1ccc(-c2noc(CC3CCN(C(=O)Cc4ccc(OC)c(OC)c4)CC3)n2)cc1", "Potency": "5.44 µM (active)"}
{"smiles": "Cc1c[nH]c(CN2CCCC(CCc3ccc(F)cc3F)C2)c(C)c1=O", "note": "(centres undefined)", "Potency": "3.85 µM (active)"}
{"smiles": "Cc1nn2c(c1-c1ccccc1-c1ccccc1)N(CC1CC1)CCC2", "Potency": "3.14 µM (active)"}
{"smiles": "COc1ccccc1Nc1cnc2ccc(N(C)Cc3cccnc3)nn12", "Potency": "28 µM (active)"}
{"smiles": "O=C(c1ccc2cc[nH]c2c1)N1CCC2(CC1)N=C(c1ccc(Cl)cc1)NO2", "Potency": "21.7 µM (active)"}
{"smiles": "Cc1ccc(C(=O)N2CCN(c3cc(-c4ccc(Cl)cc4)[nH]n3)CC2)c(C)c1", "Potency": "9.68 µM (active)"}
{"smiles": "COc1ccc(CCNC(=O)c2noc(-c3ccc(C)cc3)n2)cc1OC", "Potency": "21.7 µM (active)"}
{"smiles": "O=C1NCN(Cc2ccc(Cl)cc2)C12CCN(Cc1ccccc1)CC2", "Potency": "19.3 µM (active)"}
{"smiles": "O=C1Nc2ccccc2CN(Cc2ccccc2)C12CCNCC2", "Potency": "17.2 µM (active)"}
{"smiles": "Cc1nc(-c2ccncc2)ncc1C(C)Nc1ncnc(C)c1C", "note": "(centres undefined)", "Potency": "17.2 µM (active)"}
{"smiles": "CC1(C(=O)NCc2ccc3c(c2)OCO3)CCc2cnc(NCc3ccccc3)nc21", "note": "(centres undefined)", "Potency": "35.3 µM (active)"}
{"smiles": "O=[S+]1([O-])NCC2(CCCN(Cc3ccc(C(F)(F)F)cc3)C2)Oc2ncccc21", "note": "(centres undefined)", "Potency": "15.3 µM (active)"}
{"smiles": "CC1=NS(=O)(=O)N(C)C=C1C(=O)OCc1nc(-c2ccc(C)cc2)no1", "Potency": "13.7 µM (active)"}
{"smiles": "Cc1ccc2nc(C3CCCN(Cc4ccc(C#N)cc4)C3)[nH]c(=O)c2c1", "note": "(centres undefined)", "Potency": "24.3 µM (active)"}
{"smiles": "CN(Cc1csc(-c2ccccc2)n1)c1cc(C2CC(O)C2)nc(N)n1", "note": "(centres undefined)", "Potency": "3.85 µM (active)"}
{"smiles": "CN1CCN(C(=O)C(C)(C)Oc2nn(Cc3cccc(Cl)c3)c3ccccc23)CC1", "Potency": "19.8 µM (active)"}
{"smiles": "Cc1cc(N2CCCC(Cn3cc(Cc4ccccc4)nn3)C2)nc(N)n1", "note": "(centres undefined)", "Potency": "9.68 µM (active)"}
{"smiles": "CC(C)(C)c1csc(NC(=O)c2ccc3c(c2)OCCN(C2CCC2)C3)n1", "Potency": "35.3 µM (active)"}
{"smiles": "COc1ccc(C2Cn3nnc(C(=O)N4CCN(C(=O)c5cccc(Cl)c5)CC4)c3CO2)cc1", "note": "(centres undefined)", "Potency": "15.3 µM (active)"}
{"smiles": "Cc1ccc2c(c1)nc1n2[C@@H](CNS(=O)(=O)c2ccccc2)COC1", "Potency": "31.4 µM (active)"}
{"smiles": "CCN(CCCNC(=O)c1nnn2cc(-c3ccccc3)[nH]c(=O)c12)c1ccccc1", "activity change, negative = inhibition": -25.7}
{"smiles": "O=C(c1ccc(F)cc1Cl)N1CCC(n2cc(-c3nc(-c4ccccc4)no3)nn2)C1", "note": "(centres undefined)", "Potency": "5.44 µM (active)"}
